Test results published in the supplement of paper PMC6522484.
Counter-ions that a name gives are not always drawn. ± gives the standard deviation of the averaged measurements.

Key:
DLD1 [1] = experiment: cell viability (CellTiter-Glo) relative to plate median (fraction of plate median); higher = more viable cells; details: 10 µM, treatment time 24 h
Procedure, shortened: (§1)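 Colorectal cancer cells expressing a stably transduced lentiviral TCF/Wnt firefly luciferase reporter were treated in 384-well plates with kinase inhibitor library compounds at a final 10 µM for 24 h. Firefly luciferase or CellTiterGlo luminescence was then read on parallel plates. Well signals were normalised to the plate median (webcellHTS2, additive, no log transformation) and averaged over two independent replicates.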

HCT116 [2] = experiment: as above; details: 10 µM; treatment time 24 h; reporter: TCF4/Wnt
Procedure, shortened: as §1

SW480 [3] = experiment: as above; details: 10 µM; treatment time 24 h; reporter: 7TFP
Procedure, shortened: as §1

DLD1 [4] = experiment: TCF/Wnt firefly luciferase reporter signal relative to plate median (fraction of plate median); higher = higher Wnt reporter signal; details: 10 µM, treatment time 24 h
Procedure, shortened: as §1

HCT116 [5] = experiment: as above; details: 10 µM; treatment time 24 h; reporter: TCF4/Wnt
Procedure, shortened: as §1

SW480 [6] = experiment: as above; details: 10 µM; treatment time 24 h; reporter: 7TFP
Procedure, shortened: as §1

Row | Structure (SMILES) | cell viability (DLD1 [1]; reporter: 7TFP) | cell viability (DLD1 [1]; reporter: TCF4/Wnt) | cell viability (HCT116 [2]) | cell viability (SW480 [3]) | TCF/Wnt firefly luciferase reporter signal (DLD1 [4]; reporter: 7TFP) | TCF/Wnt firefly luciferase reporter signal (DLD1 [4]; reporter: TCF4/Wnt) | TCF/Wnt firefly luciferase reporter signal (HCT116 [5]) | TCF/Wnt firefly luciferase reporter signal (SW480 [6])
1 | CC(C)c1cnn2c(NCc3ccccc3)cc(NCCCCCCN)nc12 | 1 ± 0.067 | 0.969 ± 0.073 | 1 ± 0.055 | 0.921 ± 0.041 | 1.27 ± 0.11 | 1.52 ± 0.028 | 0.988 ± 0.14 | 1.2 ± 0.17
2 | Nc1ccc(C(=O)Nc2cccc(-c3nc(N4CCOCC4)c4oc5ncccc5c4n3)c2)cn1 | 0.832 ± 0.044 | 0.858 ± 0.025 | 0.819 ± 0.049 | 1.004 ± 0.0078 | 0.758 ± 0.033 | 0.654 ± 0.069 | 0.591 ± 0.2 | 0.827 ± 0.4
3 | Cc1csc(-c2nnc(Nc3ccc(Oc4ncccc4-c4ccnc(N)n4)cc3)c3ccccc23)c1 | 0.943 ± 0.042 | 1.03 ± 0.035 | 1.16 ± 0.071 | 1.03 ± 0.059 | 1.08 ± 0.11 | 0.866 ± 0.13 | 1.75 ± 0.14 | 0.983 ± 0.067
4 | CN(C)CCOc1ccc(-c2nc(-c3ccncc3)c(-c3ccc4c(c3)CC/C4=N\O)[nH]2)cc1 | 1.04 ± 0.071 | 1.14 ± 0.064 | 1.2 ± 0.11 | 1.11 ± 0.071 | 1.3 ± 0.092 | 1.28 ± 0.042 | 1.19 ± 0.24 | 1.27 ± 0.33
5 | CN(C[C@@H]1COCCO1)S(=O)(=O)Nc1ccc2ccc3ncc(-c4cnn(C)c4)cc3c(=O)c2c1 | 0.907 ± 0.053 | 0.888 ± 0.044 | 0.926 ± 0.15 | 0.9835 ± 0.0064 | 0.96 ± 0.1 | 1.07 ± 0.035 | 0.972 ± 0.39 | 1.02 ± 0.36
6 | COc1ccc(-c2ccc3c(N4CCOCC4)nc(N4C[C@@H](C)O[C@@H](C)C4)nc3n2)cc1CO | 0.938 ± 0.074 | 0.878 ± 0.041 | 0.842 ± 0.076 | 1.18 ± 0.021 | 0.392 ± 0.059 | 0.597 ± 0.019 | 0.432 ± 0.24 | 0.812 ± 0.29
7 | CCN(CC)CCCCNc1ncc2cc(-c3cc(OC)cc(OC)c3)c(NC(=O)NC(C)(C)C)nc2n1 | 0.835 ± 0.052 | 1.01 ± 0.028 | 1.055 ± 0.0071 | 1.1 ± 0.071 | 0.702 ± 0.073 | 0.698 ± 0.073 | 0.781 ± 0.058 | 1.04 ± 0.18
8 | Cc1c(CN2CCN(C(=O)[C@H](C)O)CC2)sc2c(N3CCOCC3)nc(-c3cnc(N)nc3)nc12 | 0.999 ± 0.13 | 0.9185 ± 0.0064 | 0.679 ± 0.16 | 1.1 ± 0.092 | 0.287 ± 0.056 | 0.419 ± 0.11 | 0.577 ± 0.21 | 0.764 ± 0.017
9 | CCOc1cc2ncc(C#N)c(Nc3ccc(F)c(Cl)c3)c2cc1NC(=O)/C=C/CN(C)C [Pelitinib (EKB-569)] | 1.02 | 0.875 ± 0.081 | 0.878 ± 0.021 | 1.28 ± 0.14 | 0.837 ± 0.16 | 1.01 ± 0.17 | 0.668 ± 0.071 | 1.08 ± 0.021
10 | CCS(=O)(=O)Nc1ccc2c(c1)/C(=C(/Nc1ccc(CN3CCCCC3)cc1)c1ccccc1)C(=O)N2 [Hesperadin] | 1.08 ± 0.13 | 1.14 ± 0.085 | 0.556 ± 0.2 | 0.873 ± 0.15 | 0.765 ± 0.36 | 0.902 ± 0.11 | 0.492 ± 0.031 | 0.557 ± 0.16
11 | NC(=O)Nc1sc(-c2ccc(F)cc2)cc1C(N)=O | 0.951 ± 0.033 | 0.93 ± 0.075 | 1.1 ± 0.085 | 1.1 ± 0.014 | 0.669 ± 0.03 | 1.16 ± 0.18 | 1.39 ± 0.2 | 1.38 ± 0.057
12 | O=C(Cc1ccc(-c2ccc(OCCN3CCOCC3)cc2)cn1)NCc1ccccc1 | 0.891 ± 0.0014 | 1.005 ± 0.0071 | 0.745 ± 0.26 | 1.145 ± 0.0071 | 0.57 ± 0.038 | 0.908 ± 0.26 | 0.171 ± 0.0021 | 0.791 ± 0.047
13 | N=C(N)NC(=N)NCCc1ccccc1 [Phenformin hydrochloride] | 1.185 ± 0.0071 | 1.06 ± 0.057 | 1.21 ± 0.18 | 0.923 ± 0.086 | 1.26 ± 0.12 | 1.21 ± 0.27 | 1.3 ± 0.51 | 1.17 ± 0.21
14 | CN1CCN(c2cccc(Nc3nc4c(-c5ccc(S(C)(=O)=O)cc5)cccn4n3)c2)CC1 | 0.927 ± 0.013 | 0.896 ± 0.042 | 0.871 ± 0.031 | 1.055 ± 0.0071 | 0.96 ± 0.1 | 1.03 ± 0.057 | 1.32 ± 0.7 | 1.34 ± 0.56
15 | COc1ccc2c(Oc3ccc(NC(=O)c4c(C)n(CC(C)(C)O)n(-c5ccccc5)c4=O)nc3)ccnc2c1 | 1.15 ± 0.19 | 1.01 ± 0.016 | 1.12 | 0.921 ± 0.08 | 0.92 ± 0.35 | 0.99 ± 0.057 | 1.22 ± 0.078 | 1.05 ± 0.078
16 | CC(C)CC(=O)Nc1n[nH]c2c1CN(C(=O)C1CCN(C)CC1)C2(C)C | 1.07 ± 0.028 | 1.27 ± 0.15 | 0.793 ± 0.13 | 1.32 ± 0.071 | 1.33 ± 0.26 | 2.31 ± 0.37 | 0.193 ± 0.053 | 0.836 ± 0.064
17 | CS(=O)(=O)N1CCN(Cc2cc3nc(-c4cccc5[nH]ncc45)nc(N4CCOCC4)c3s2)CC1 | 0.998 ± 0.19 | 1.03 ± 0.05 | 1.08 ± 0.021 | 1 ± 0.035 | 0.93 ± 0.14 | 0.947 ± 0.16 | 1.16 ± 0.057 | 1.04 ± 0.075
